Screening data: PubChem BioAssay, several laboratories
SKKanGAS inh: SKKanGAS growth inhibition. inhibition, % at 7.5 µM. S. pyogenes SKKanGAS, kanamycin growth, BacTiter-Glo, 6 h. 300,000 compounds, 1.3% hits;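 active = mean replicate score, as percent of positive control median, at least 50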;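 also: strain carries kanamycin resistance gene driven by streptokinase promoter and grows in 40 µg/ml kanamycin; loss of luminescence reflects streptokinase promoter inhibition or plain growth inhibition; 0% = median of DMSO wells and 100% = positive control at its reference dose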
tim23-1 inh: tim23-1 yeast growth inhibition. inhibition, % at 20 µM. AID 463212. 330,000 compounds, 1.3% hits. S. cerevisiae tim23-1 growth, BacTiter-Glo luminescence, 24 h;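 active = growth inhibition of the mutant yeast at or above 50%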;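 also: temperature-sensitive mutant grown at 25 °C; plate controls were DMSO-treated mutant yeast for no effect and medium wells lacking yeast for full effect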
ATG4B inhibitor: ATG4B (human) cysteine protease inhibition | AID 504462 | ATG4B cleavage of LC3-PLA2, NBD-HPC fluorescence, 1 h | inhibition, % at 8.33 µM | 340,000 compounds, 0.51% hits | Q9Y4P1; in the data active = inhibition above about 40%
Target sequence (Q9Y4P1 whole entry, looked up): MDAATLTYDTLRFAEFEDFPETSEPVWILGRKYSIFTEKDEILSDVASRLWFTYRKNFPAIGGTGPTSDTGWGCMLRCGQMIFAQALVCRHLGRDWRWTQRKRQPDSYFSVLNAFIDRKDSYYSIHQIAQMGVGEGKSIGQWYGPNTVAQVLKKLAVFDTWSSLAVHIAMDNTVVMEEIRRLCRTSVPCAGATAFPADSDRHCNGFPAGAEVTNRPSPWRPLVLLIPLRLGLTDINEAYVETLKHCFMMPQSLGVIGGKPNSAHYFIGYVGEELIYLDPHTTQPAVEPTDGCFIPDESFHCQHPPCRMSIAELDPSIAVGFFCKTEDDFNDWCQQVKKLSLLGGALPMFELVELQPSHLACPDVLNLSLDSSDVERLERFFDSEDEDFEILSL
PfHsp90 yeast 2: growth inhibition of yeast expressing Plasmodium Hsp90. S. cerevisiae expressing PfHsp90, BacTiter-Glo ATP, 48 h; yeast lacking PDR1 and PDR3 efflux regulators. inhibition, % at 9.4 µM. 310,000 compounds, 0.32% hits;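 active = every replicate shows inhibition above about 80%, whatever the replicate mean, limit read from the data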;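 also: 0% = DMSO neutral controls and 100% = 20 µM radicicol positive controls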
TIM10 inh: growth inhibitors of TIM10 yeast strain; S. cerevisiae TIM10 strain growth, BacTiter-Glo luminescence, 24 h; inhibition, % at 10 µM; 330,000 compounds, 1.4% hits; AID 463195;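 active = inhibition of 40% or more at the single tested concentration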;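 also: wild-type TIM10 isogenic control strain grown at permissive 25 °C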
tim10-1 inh: growth inhibitors of tim10-1 mutant yeast; S. cerevisiae tim10-1 ts strain growth, BacTiter-Glo, 24 h; inhibition, % at 20 µM; 330,000 compounds, 2.2% hits;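 active = inhibition of at least 40%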;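 also: mutant grown at 25 °C; 0% = DMSO wells with yeast and 100% = wells holding no yeast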
tim10-1 confirm: confirmation of tim10-1 mutant yeast growth inhibitors | 7,400 compounds, 56% hits | S. cerevisiae tim10-1 ts strain growth, BacTiter-Glo, 24 h | inhibition, % at 20 µM | shares compounds with tim10-1 inh;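 active = inhibition of yeast growth at or above a set limit in either of two repeat tests at 20 µM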;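 also: tim10-1 mutant grown at permissive 25 °C to find synthetic lethal compounds; 0% = DMSO yeast wells and 100% = medium wells without yeast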
An asterisk follows results filed as active. Most compounds without a hit are left out; they make up all but 4.7% or so of the library.

How did CN1CCN(Cc2cc(COCc3ccccc3)c3cccnc3c2O)CC1 do in these assays?
SKKanGAS inh: 3; tim23-1 inh: 10; ATG4B inhibitor: -2; PfHsp90 yeast 2: 18; TIM10 inh: 9; tim10-1 inh: 47*; tim10-1 confirm: 25

Results for CCCC(C)C(=O)Nc1nc(C)c(-c2csc(Nc3cc(Cl)ccc3C)n2)s1 (stereo not given) ?
SKKanGAS inh: 24; tim23-1 inh: 31; ATG4B inhibitor: -1; PfHsp90 yeast 2: -17; TIM10 inh: 14; tim10-1 inh: 26

Results for Nc1c(C(=O)NC2CCCC2)sc2nc(-c3cccs3)ccc12 ?
SKKanGAS inh: 1; tim23-1 inh: 22; ATG4B inhibitor: -7; PfHsp90 yeast 2: -3; TIM10 inh: 30; tim10-1 inh: 40*; tim10-1 confirm: 32*

How did CCN(Cc1ccccc1)C(=S)NC(=O)c1ccccc1Br do in these assays?
SKKanGAS inh: 6; tim23-1 inh: 43; ATG4B inhibitor: -5; PfHsp90 yeast 2: 11; TIM10 inh: 29; tim10-1 inh: 38

How did Oc1c(CN2CCCC(C(F)(F)F)C2)cc(Cl)c2ccccc12 (stereo not given) do in these assays?
SKKanGAS inh: 14; tim23-1 inh: 34; ATG4B inhibitor: 5; PfHsp90 yeast 2: 16; TIM10 inh: 25; tim10-1 inh: 42*; tim10-1 confirm: 30

What do the screens show for `COc1ccccc1NS(=O)(=O)c1ccc(Cl)c(NC(=S)NC(=O)C2CCCC2)c1`?
SKKanGAS inh: 23; tim23-1 inh: 35; ATG4B inhibitor: 35; PfHsp90 yeast 2: 4; TIM10 inh: 37; tim10-1 inh: 37

Results for COc1ccc2nc(N/C(N)=N/C(=S)Nc3ccccc3)nc(C)c2c1 ?
SKKanGAS inh: 10; tim23-1 inh: 44; ATG4B inhibitor: 36; PfHsp90 yeast 2: -51; TIM10 inh: 37; tim10-1 inh: 50*; tim10-1 confirm: 19

How did Cc1ccc(F)c(NC(=O)c2c(-c3ccccc3)noc2C)c1 do in these assays?
SKKanGAS inh: -3; tim23-1 inh: 38; ATG4B inhibitor: -6; PfHsp90 yeast 2: -27; TIM10 inh: 12; tim10-1 inh: 47*; tim10-1 confirm: 43*

How did COc1ccc(C=NCC2OCCc3ccccc32)cc1OC (stereo not given) do in these assays?
SKKanGAS inh: 1; tim23-1 inh: 16; ATG4B inhibitor: 8; PfHsp90 yeast 2: -1; TIM10 inh: -20; tim10-1 inh: 10

What do the screens show for `CN(C)c1ccc(/C=C(\NC(=O)c2ccccc2)C(=O)N/N=C/c2ccc(C(=O)O)cc2)cc1`?
SKKanGAS inh: 1; tim23-1 inh: 15; ATG4B inhibitor: -4; PfHsp90 yeast 2: -17; TIM10 inh: 6; tim10-1 inh: 8

How did FC(F)(F)c1ccc(-n2cnc3ccccc32)nc1 do in these assays?
SKKanGAS inh: 1; tim23-1 inh: 21; ATG4B inhibitor: 2; PfHsp90 yeast 2: -2; TIM10 inh: -11; tim10-1 inh: -2

Results for CSc1ccc(CNc2nnnn2C)cc1 ?
SKKanGAS inh: 2; tim23-1 inh: 8; ATG4B inhibitor: -11; TIM10 inh: -16; tim10-1 inh: 4

How did Cc1cccc(C)c1OCC(=O)N=Nc1c(O)[nH]c2ccc(Br)cc12 do in these assays?
SKKanGAS inh: 17; tim23-1 inh: 31; ATG4B inhibitor: -1; PfHsp90 yeast 2: -19; TIM10 inh: 32; tim10-1 inh: 53*; tim10-1 confirm: 35*

Results for Cn1ncc(Br)c1C(=O)N/N=C/c1ccc(OS(=O)(=O)c2ccccc2)cc1 ?
SKKanGAS inh: 5; tim23-1 inh: 30; ATG4B inhibitor: -13; TIM10 inh: 35; tim10-1 inh: 45*; tim10-1 confirm: 25

What do the screens show for `O=C(Nc1ccc(CN2CCOCC2)cc1)c1cccs1`?
SKKanGAS inh: 1; tim23-1 inh: 13; ATG4B inhibitor: -2; PfHsp90 yeast 2: 12; TIM10 inh: 1; tim10-1 inh: 8

What do the screens show for `COc1ccc(-c2nnc3c4ccccc4c(C)nn23)cc1`?
SKKanGAS inh: 18; tim23-1 inh: 43; ATG4B inhibitor: -9; TIM10 inh: 10; tim10-1 inh: 49*; tim10-1 confirm: 26
